In PubChem BioAssay (NCATS) one finds Potency data, which are given here for 39 molecules.

The source made the active and inactive calls. How the calls were made is not given here. Some results are limits rather than exact numbers.
Potency means the concentration at half of the fitted maximal effect.

The experiment concerns HIV-1 nucleocapsid protein NCp7 (binding to TG oligonucleotide). Nature of the experiment: HIV Nucleocapsid (AID 346).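 Further: potency is for inhibitors that block NC binding and lower polarization.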 Conditions: HIV-1 NC / fluorescein-TGTGTGTG probe, fluorescence polarization. The method in brief:
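HIV-1 NC (100 nM) binding to fluorescein-labelled ssDNA TG4xF (10 nM) in Hepes pH 7.5, 250mM NaCl, 1uM ZnCl2, TCEP and 2-mercaptoethanol; compounds pin-transferred, 1 hr room temperature, fluorescence polarization read on CCD imager.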
Regarding `CCNc1ncc2nc(C)c(=O)n(Cc3cccc(OC)c3)c2n1`, the Potency is > 20 µM (inactive). The same measure for `COCC(=O)N1CCC2(CC1)CCN(C(=O)Nc1ccc(OC)cc1)CC2`: > 20 µM (inactive); for `COc1ccccc1-c1cncnc1-n1ccnc1`: > 20 µM (inactive). The same measure for `O=C(c1csnn1)N1CCC2(CCCN(Cc3cc(C(F)(F)F)cc(C(F)(F)F)c3)C2)CC1`: > 20 µM (inactive). The same measure for `CCNc1ncc2nc(CCc3ccccc3)c(=O)n(C)c2n1`: > 20 µM (inactive).

Take `CN(C)C(=O)c1ccc(-c2cncnc2-n2ccnc2)cc1`: the Potency was > 20 µM (inactive). The same measure for `COc1ccccc1CNc1ncncc1-c1cccc(C#N)c1`: > 20 µM (inactive). As for `CN(C)C(=O)c1ccc(-c2ccc3ncnc(NC4CCNCC4)c3c2)cc1`, the figure is > 20 µM (inactive); as for `CN(C)Cc1ccccc1-c1nc(NCc2ccccc2)c2ccccc2n1`, > 20 µM (inactive). The same measure for `CS(=O)(=O)N1CCC2(CC1)CN(c1ccccc1)C2`: > 20 µM (inactive); for `COc1cccc(Cn2c(=O)c(-c3ccc(F)cc3)nc3cnc(N(C)C)nc32)c1`: > 20 µM (inactive); for `COc1ccc(Oc2ncc3nc(-c4ccccc4)c(=O)n(C4CC4)c3n2)cc1`: > 20 µM (inactive). On to `COc1cccc(-c2cncnc2N(C)Cc2ccco2)c1`, for which the Potency was > 20 µM (inactive).

With `CCNc1ncc2nc(CCc3ccccc3)c(=O)n(-c3ccccc3)c2n1`, the Potency is > 4 µM (inactive). As for `COc1ccc(Oc2ncc3nc(-c4ccc(OC)cc4)c(=O)n(C4CC4)c3n2)cc1`, the figure is > 20 µM (inactive); as for `COc1ccc(-c2nc3cnc(Nc4cccc(OC)c4)nc3n(C)c2=O)cc1`, > 20 µM (inactive).

As to `Cc1nc2cnc(Oc3ccccc3)nc2n(CCc2ccccc2)c1=O`, the Potency was > 20 µM (inactive). The same measure for `COc1ccc(NC(=O)N2CCC3(CC2)CCN(C(=O)c2cnccn2)CC3)cc1`: > 20 µM (inactive). Consider `Cc1noc(C)c1-c1cc(NC2CCNCC2)ncn1`, for which the Potency is > 20 µM (inactive).

Regarding `COCCn1c(=O)c(-c2ccccc2)nc2cnc(Oc3cccc(Cl)c3)nc21`, the Potency is > 20 µM (inactive). As for `COc1ccc(Oc2ncc3nc(-c4ccc(Cl)cc4)c(=O)n(CCC#N)c3n2)cc1`, the figure is > 20 µM (inactive). As for `O=c1c(-c2cccs2)nc2cncnc2n1C1CC1`, the figure is > 20 µM (inactive); as for `CN(C)C(=O)c1ccc(-c2nc(NC3CCNCC3)c3ccccc3n2)cc1`, > 20 µM (inactive). With `COc1ccc(Oc2ncc3ncc(=O)n(Cc4cccs4)c3n2)cc1`, the Potency was > 20 µM (inactive). The same measure for `CN1CCN(c2ncc3nc(-c4ccc(Cl)cc4)c(=O)n(C)c3n2)CC1`: > 20 µM (inactive); for `CNc1ccnc(-c2ccccc2C)n1`: > 20 µM (inactive). As for `Cc1nc2cnc(Oc3cccc(Cl)c3)nc2n(CCc2ccccc2)c1=O`, the figure is > 20 µM (inactive); as for `COc1ccccc1CCn1c(=O)c(C)nc2cncnc21`, > 20 µM (inactive). The same measure for `O=C(c1cccc(F)c1)N1CCC[C@@]2(CCN(c3cccc(-c4ccccc4)c3)C2)C1`: > 20 µM (inactive); for `N#Cc1ccc(CN2CC[C@@]3(CCCN(C(=O)c4cc(C(F)(F)F)cc(C(F)(F)F)c4)C3)C2)cc1`: > 20 µM (inactive); for `N#Cc1ccc(CN2CCC3(CC2)CCN(C(=O)c2ccncc2)CC3)cc1`: > 20 µM (inactive). As for `CN1CCN(c2ncc3nc(-c4cc(F)cc(F)c4)c(=O)n(CCc4ccccc4)c3n2)CC1`, the Potency is > 20 µM (inactive). The same measure for `CN1CC[C@@]2(CCCN(C(=O)c3cc(C(F)(F)F)cc(C(F)(F)F)c3)C2)C1`: > 20 µM (inactive). The same measure for `CN(C)c1ccnc(-c2cccc(NS(C)(=O)=O)c2)n1`: > 20 µM (inactive); for `COc1ccc(C(=O)N2CCC[C@@]3(CCN(C(=O)NC(C)C)C3)C2)cc1`: > 20 µM (inactive); for `COc1ncc2nc(CCc3ccccc3)c(=O)n(CCc3ccccc3)c2n1`: > 20 µM (inactive). The same measure for `COc1cccc(Cn2c(=O)c(-c3ccc(Cl)cc3)nc3cnc(N4CCNCC4)nc32)c1`: > 20 µM (inactive); for `Cn1cc(-c2nc3cnc(Oc4ccccc4)nc3n(C)c2=O)c2ccccc21`: > 20 µM (inactive); for `CNc1nc(-c2ccccc2Cl)nc2ccccc12`: > 20 µM (inactive).
